High-throughput results as filed in PubChem BioAssay.
Six1-Eya2 inh: blocks human Six1 binding to Eya2. Q15475+O00167. AlphaScreen GST-Six1/His-Eya2 binding, biochemical; stronger effect = lower value. activity change, % (concentration not given with the values). 0.56% of 360,000 active. AID 651725; in the data active = activity change below about -65%; inconclusive = mostly about -30% to -63%; note: % is set by controls: 0 for no effect and ±100 for the full control effect
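GST-Six1 + His-Eya2 (5X stock: 250/500 nM); Tris pH 8.0, 300 mM NaCl, 0.05% BSA, 0.02% Tween 20; GSH donor/Ni acceptor beads; 1 h 37 °C dark; AlphaScreen readout.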
BAZ2B inh: BAZ2B (human) inhibition; Q9UIF8; AlphaScreen BAZ2B-H3K14Ac peptide displacement; Potency, µM (doses to about 114 µM), for the others: at the highest dose activity change, negative = inhibition, most hits filed as inhibitors; 4.4% of 360,000 active; AID 504333; note: potency is the fitted concentration of half-maximal effect; % is set by controls: 0 for no effect and ±100 for the full control effect; nearly all actives have a fitted effect of over 60% in size
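Complex of BAZ2B and biotin-H3K14Ac (50 nM apiece) forms over 30 min at RT, then faces library compounds up to 110 uM for another 30 min; AlphaScreen beads added, 20 min dark incubation, luminescence read.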
JMJD2A Tudor inh: blocks the human JMJD2A Tudor domain; O75164; AlphaScreen JMJD2A-Tudor / H3K4me3 peptide binding; Potency, µM (highest dose often 114 µM), for the others: at the top dose activity change, negative = inhibition, hits mostly inhibitors; 4.4% of 390,000 active; AID 504339; note: potency is the fitted concentration of half-maximal effect; % is set by controls: 0 for no effect and ±100 for the full control effect; nearly all actives have a fitted effect of over 50% in size
CtBP-E1A inh: CtBP/E1A binding inhibition | activity change, % (concentration not given with the values) | 0.49% of 340,000 active | AlphaScreen GST-E1A/His-CtBP binding, 1536-well; stronger effect = lower value; in the data active = activity change below about -65%; inconclusive = mostly about -30% to -63%; note: % is set by controls: 0 for no effect and ±100 for the full control effect
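In 5 uL wells, 23 nL compound meets equimolar GST-E1A and His-CtBP (5X stock 125 nM each) for 2 h, 37 °C. Beads (5X, 50 ug/mL) then 1 h, 37 °C, dark.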
HP1b chromo inh: blocks HP1-beta chromodomain binding to methylated histone tails; P83916; AlphaScreen HP1-beta / biotin-H3K9me3 peptide binding; Potency, µM (titrated, usually from 114 µM), without a hit: top-dose activity change, negative = inhibition, usual class: inhibitors; 0.56% of 390,000 active; note: potency is the fitted concentration of half-maximal effect; nearly all actives have a fitted effect of over 70% in size
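HP1-beta protein (50 nM final) preincubated 30 min at room temperature with biotinylated H3(1-18)K9me3 peptide (50 nM) in PBS pH 7.4, 0.01% Tween-20, then compound added for 30 min. AlphaScreen streptavidin donor/nickel chelate acceptor beads (10 ug/mL final), 30 min dark, luminescence read.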
TDP1 block: blocks human tyrosyl-DNA phosphodiesterase 1; Q9NUW8; recombinant TDP1, AlphaScreen DNA substrate cleavage; Potency, µM (titrated, usually from 130 µM), for inactives: top-dose activity change, negative = inhibition, hits mostly inhibitors; 0.28% of 350,000 active; AID 485290; note: potency is the fitted concentration of half-maximal effect; % is set by controls: 0 for no effect and ±100 for the full control effect; nearly all actives have a fitted effect of over 40% in size
Target sequence (Q9NUW8 whole entry, looked up): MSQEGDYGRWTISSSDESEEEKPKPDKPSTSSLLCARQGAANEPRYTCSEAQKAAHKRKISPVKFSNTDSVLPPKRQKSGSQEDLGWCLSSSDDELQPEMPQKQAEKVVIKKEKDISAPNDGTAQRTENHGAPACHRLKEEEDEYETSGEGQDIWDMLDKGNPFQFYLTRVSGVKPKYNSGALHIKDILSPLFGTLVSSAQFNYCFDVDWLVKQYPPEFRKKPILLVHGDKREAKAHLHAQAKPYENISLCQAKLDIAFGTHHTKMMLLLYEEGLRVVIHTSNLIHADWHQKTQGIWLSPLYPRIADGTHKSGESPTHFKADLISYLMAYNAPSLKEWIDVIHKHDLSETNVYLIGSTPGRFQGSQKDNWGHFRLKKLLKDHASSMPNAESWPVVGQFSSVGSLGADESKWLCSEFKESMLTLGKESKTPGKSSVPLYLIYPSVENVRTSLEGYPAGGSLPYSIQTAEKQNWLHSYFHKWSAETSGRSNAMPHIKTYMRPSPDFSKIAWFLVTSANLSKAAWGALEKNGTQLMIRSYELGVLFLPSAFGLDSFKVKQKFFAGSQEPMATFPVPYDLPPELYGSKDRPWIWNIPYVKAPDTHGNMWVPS
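Enzyme-compound mixtures sat 15 min at room temperature, followed by a 5 min reaction with 15 nM final substrate and 10 min with AlphaScreen beads. Recombinant human Tdp1 was used at 1 nM final.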
* = called active by the depositor; [ ] = dose if it differs, or a comment. A selection: hits, their analogues and other compounds. The true share with any hit is near 5.3%. Unless noted, calls come from the whole dose curve; as a rule, active = well fitted inhibition curve with a large enough effect; inconclusive = small, poorly fitted or top-dose-only effect; inactive = no such curve, though single readings can be large or run the other way.

Screening NS(=O)(=O)c1ccc(-c2ccc(/C=C3\NC(=S)NC3=O)o2)cc1 returned Six1-Eya2 inh -11, BAZ2B inh 50µM*, JMJD2A Tudor inh 25µM*, CtBP-E1A inh -11 and HP1b chromo inh inconclusive.
For NC1=NN=C(N2N=C(c3ccco3)CC2(O)C(F)(F)F)n2ncnc2C1 (stereo unspecified) the results were Six1-Eya2 inh -71*, BAZ2B inh 79µM*, JMJD2A Tudor inh -30%, CtBP-E1A inh 21, HP1b chromo inh 17% and TDP1 block 8%.
`COc1c2c(cc3c1C(NC(N)=O)[N+](C)(C)CC3)OCO2` (stereo unspecified) gave TDP1 block -3%.
For C#CCOCCOCCOCCNc1nc(N2CCN(C(=O)[C@H](Cc3cc4ccccc4[nH]3)n3cc([C@@H](N)C(C)CC)nn3)CC2)nc(N2CCN(C(=O)[C@H](Cc3cc4ccccc4[nH]3)n3cc([C@@H](N)Cc4ccc(O)cc4)nn3)CC2)n1 (stereo partly specified) the results were BAZ2B inh 11µM* and TDP1 block 10%.
For COc1ccccc1N1CCN(/N=C\c2sccc2C)CC1 the results were Six1-Eya2 inh inconclusive, BAZ2B inh 13µM*, JMJD2A Tudor inh inconclusive, CtBP-E1A inh -26, HP1b chromo inh -25% and TDP1 block 5%.
`CCOC(=O)c1ccccc1NC(=O)Nc1cc2c(cc1N1CCCCC1)n(C)c(=O)n2C` gave BAZ2B inh inconclusive, JMJD2A Tudor inh -17%, HP1b chromo inh 22% and TDP1 block 2%.
COc1ccc(CN2CCN(C)CC2)cc1OCc1ccccc1 was read as Six1-Eya2 inh 4, BAZ2B inh -8%, JMJD2A Tudor inh -20%, CtBP-E1A inh 7, HP1b chromo inh 36% and TDP1 block 3%.
Screening CCCOc1ccc2c(c1)C(=NN=C(N)N)c1cc(OCCC)ccc1-2 returned Six1-Eya2 inh -21, BAZ2B inh 40µM*, JMJD2A Tudor inh 28µM*, CtBP-E1A inh inconclusive and HP1b chromo inh inconclusive.
N[C@H](Cc1cc(I)c(Oc2cc(I)c(O)c(I)c2)c(I)c1)C(=O)O was read as TDP1 block 6%[56.1 µM].
COc1cc(/C=C(/C#N)c2nc3ccccc3[nH]2)ccc1OCC(=O)Nc1ccccc1C(C)C was read as Six1-Eya2 inh 6, BAZ2B inh 50µM*, JMJD2A Tudor inh -16%, CtBP-E1A inh 1, HP1b chromo inh 18% and TDP1 block 3%.
N#Cc1cc2c([nH]c1=S)CCCC2 was read as Six1-Eya2 inh 2, BAZ2B inh 32µM*, JMJD2A Tudor inh 3.5µM*, CtBP-E1A inh 2, HP1b chromo inh -28% and TDP1 block 5%.
`NC(=O)[C@@H]1CCNc2c(I)cc([N+](=O)[O-])cc2C(=O)N[C@@H](CO)C(=O)N[C@@H](Cc2ccc(O)cc2)C(=O)N1` gave BAZ2B inh 79µM* and TDP1 block -4%.
Screening Cn1c(-[n+]2c(-c3ccccc3)cc(-c3ccccc3)cc2-c2ccccc2)nc2cc([N+](=O)[O-])ccc21 returned Six1-Eya2 inh 0, BAZ2B inh 40µM*, JMJD2A Tudor inh -10%, CtBP-E1A inh 3, HP1b chromo inh 17% and TDP1 block 8%.
Screening O=C(NCCO)Nc1ccc2nsnc2c1 returned Six1-Eya2 inh 5, BAZ2B inh -3%, JMJD2A Tudor inh -3%, HP1b chromo inh 27% and TDP1 block 4%.
`NC(N)=Nc1nc(CSCC/C(N)=N/S(N)(=O)=O)cs1` gave Six1-Eya2 inh -1, BAZ2B inh 2%, JMJD2A Tudor inh 22µM*, CtBP-E1A inh -6, HP1b chromo inh 19% and TDP1 block 0%.
For Cc1ccc(OCC(=O)N(Cc2ccc(N(C)C)cc2)CC2CCCO2)cc1C (stereo unspecified) the results were BAZ2B inh 32µM*, JMJD2A Tudor inh 50µM*, HP1b chromo inh inconclusive and TDP1 block 9%.
Cc1cc(-c2ccccc2)nc(N/N=C/c2ccccc2)n1 was read as Six1-Eya2 inh 2, BAZ2B inh -3%, JMJD2A Tudor inh -24%, CtBP-E1A inh 0, HP1b chromo inh 11% and TDP1 block -1%.
Cc1ccc(S(=O)(=O)Nc2cc(C(=O)O)ccc2N2CCCCC2)cc1 was read as Six1-Eya2 inh 3, BAZ2B inh -5%, JMJD2A Tudor inh -16%, CtBP-E1A inh 2, HP1b chromo inh 14% and TDP1 block 2%.
CCN(CC)C(=O)[C@H]1C[C@H](CC(=O)NCc2ccco2)C(=O)N2CCc3c([nH]c4cc(-c5ccco5)ccc34)[C@]12C was read as Six1-Eya2 inh -15, JMJD2A Tudor inh 50µM*, CtBP-E1A inh -14, HP1b chromo inh inconclusive and TDP1 block 7%[56.1 µM].
COc1ccc(NC(=O)c2cc(-c3ccco3)nc3ccccc23)cn1 was read as Six1-Eya2 inh -27, BAZ2B inh 56µM*, JMJD2A Tudor inh 40µM*, CtBP-E1A inh -14, HP1b chromo inh inconclusive and TDP1 block 14µM*.
For CSc1ccccc1-c1nnc(NC(=O)Cc2ccccc2)o1 the results were Six1-Eya2 inh -5, BAZ2B inh -13%, JMJD2A Tudor inh 3%, CtBP-E1A inh -26, HP1b chromo inh 45% and TDP1 block 2%.
Cc1ncc(CN2CCCC(C(=O)Nc3ccc(-c4ccco4)cc3)C2)cn1 (stereo unspecified) was read as Six1-Eya2 inh -7, BAZ2B inh 79µM*, JMJD2A Tudor inh -24%, HP1b chromo inh 14%[57 µM] and TDP1 block 15%.
Screening CCC1CN(C(=O)N2CCC(C(=O)NCCC3=CCCCC3)CC2)c2ccccc2O1 (stereo unspecified) returned BAZ2B inh 2%, JMJD2A Tudor inh 8%, HP1b chromo inh 50% and TDP1 block 1%.
Cc1cc(C(=O)Nc2ccc(Nc3ccccc3)cc2)ccc1[N+](=O)[O-] was read as Six1-Eya2 inh inconclusive, BAZ2B inh -25%, JMJD2A Tudor inh 10µM*, CtBP-E1A inh -21 and HP1b chromo inh 22µM*.
For CCOc1ccc(NC(=O)C(C)Sc2nnc3cc(C)c4ccccc4n23)cc1 (stereo unspecified) the results were BAZ2B inh -8%, JMJD2A Tudor inh -11%, HP1b chromo inh 49% and TDP1 block 2%.
